Laboratory results taken from PubChem BioAssay AID1814 (Broad Institute, 2009).
The campaign covered roughly 300,000 compounds. About 22,000 (7.3%) were called active. Not shown: some 2% with an inconclusive outcome. Cut-off read from the data, not from the text of the source: active = activity score below about -60%; inconclusive = mostly about -28% to -61%; inactive = positive scores. This excerpt belongs to a sample that is enriched for actives.

Experiment: Activators via SNCA 5'UTR binding, MLPCN (AID 1814)
Details: alpha-synuclein 5'UTR reporter, activators screen; hits give low values; tested at 7.5 µM

| SMILES | activity score |
| --- | --- |
| O=c1cc(-c2ccccc2)[nH]c2cc(F)ccc12 | 93.3% (inactive) |
| CCN(CC)C(=O)CSc1nc2ccccc2o1 | -63.8% (active) |
| CC(C)n1c(=O)[nH]c2cc(C(=O)Nc3ccccc3)ccc21 | -119% (active) |
| CCOc1ccccc1NC(=O)Cn1nnc(C(=O)NCc2cccs2)c1N | 84.9% (inactive) |
| Cc1ccc(NC(=O)Nc2ccc3oc(C)nc3c2)cc1 | -272% (active) |
| CCSc1nsc(NC(=O)Nc2cccc(C(C)=O)c2)n1 | -111% (active) |
| CN(C(=O)CSc1nncc2ccccc12)C1CCCCC1 | -107% (active) |
| Cc1ccc(Nc2nc(N)nc(CSc3nnc(C)s3)n2)cc1 | -63.8% (active) |
| O=C(NCCc1ccc(F)cc1)c1n[nH]c2ccccc12 | -150% (active) |
| O=C(OCc1ccc(-c2ccccc2)cc1)c1cccc(O)c1 | -109% (active) |
| Cc1ccc2nc(-c3ccc(Br)cc3)cn2c1 | 63.2% (inactive) |
| Cc1cccc(-[n+]2c(-c3cccc(Br)c3)[nH]c3nc4ccccc4nc32)c1 | 73.9% (inactive) |
| CCCc1nnc(NC(=O)c2cccs2)s1 | -80.1% (active) |
| O=C(Nn1c(SCc2ccc([N+](=O)[O-])cc2)nc2ccccc2c1=O)c1ccc(F)cc1 | -81.2% (active) |
| CN1C(=O)/C(=C/C=C2\SCCN2C)OC1=S | -169% (active) |
| Cc1ccc(CN2C(=O)N/C(=C/c3cc(C)n(-c4ccccn4)c3C)C2=O)cc1 | -88.6% (active) |
| Cc1ccc(N)cc1-n1c(C)ccc1C | -77.6% (active) |
| S=C(c1ccc(-c2ccccc2)o1)N1CCCCC1 | -113% (active) |
| Cc1cc(Nc2ccc(Br)cc2)nc2ccccc12 | -83.2% (active) |
| COc1ccc(C(=O)Nc2ccccc2C(=O)N/N=C/c2ccccc2OC)cc1 | -124% (active) |
| COc1ccc(C2=NOC(C(=O)NCc3ccco3)C2)cc1OC (stereo not drawn) | 51.4% (inactive) |
| Cc1csc(NC(=O)Nc2ccccc2[N+](=O)[O-])n1 | -255% (active) |

| SMILES | activity score |
| --- | --- |
| Cc1cccc(NC(=O)Cc2ccc(Br)cc2)n1 | -90.2% (active) |
| O=C(CC1CCCCC1)NCc1ccccc1 | -86.3% (active) |
| CC(C)(C)C(=O)Nc1ccc(C(=O)N/N=C/c2ccccc2OC(=O)c2ccc(Cl)cc2Cl)cc1 | 65.2% (inactive) |
| CCS(=O)(=O)n1nc(-c2ccccc2)nc1SCc1ccccc1 | -118% (active) |
| CCOc1cc(/C=N/Nc2cc(C)nc3ccc(C)cc23)ccc1O | -66.2% (active) |
| Cc1onc(-c2ccccc2Cl)c1C(=O)N(Cc1ccc(N(C)C)cc1)C(C)C | 73.1% (inactive) |
| COc1cc(SC)ccc1C(=O)Nc1nc(C)cs1 | 96.2% (inactive) |
| Cc1cc(-c2n[nH]c(=S)n2/N=C/C(Br)=C/c2ccccc2)n[nH]1 | -235% (active) |
| COc1ccccc1N1CCN(/N=C\C(Br)=C\c2ccccc2)CC1 | -74.9% (active) |
| Cc1c(NC(=O)c2cc(-c3ccc(Cl)s3)nc3ccccc23)c(=O)n(-c2ccccc2)n1C | -105% (active) |
| O=C(Nc1ccc(N2CCOCC2)cc1)c1ccc2c(c1)OCO2 | -121% (active) |
| O=C(NC(=S)Nc1cccc(-c2ccc(CO)o2)c1)c1cccs1 | -80.9% (active) |
| Nc1ccccc1/C=N\N=C/c1ccccc1N | -112% (active) |
| CC(=O)c1ccc(NC(=O)CCc2nnc3ccc(NCc4ccco4)nn23)cc1 | -95.3% (active) |
| CCc1noc(C)c1C(=O)Nc1nc2ccc(OC)cc2s1 | -85% (active) |
| COc1ccc(C(=O)O/N=C(\N)c2ccccn2)cc1[N+](=O)[O-] | -177% (active) |
| O=C(NCc1ccccn1)c1cc2ccccc2oc1=O | -79.8% (active) |
| O=C(Nc1ccccc1Cl)c1ccc2nsnc2c1 | -133% (active) |
| CC(=O)Nc1ccc(NC(=O)CN2CCCC(C)C2)c(Cl)c1 (stereo not drawn) | -105% (active) |
| Cc1nn(-c2ccc([N+](=O)[O-])cc2)c(N)c1-c1ccccc1 | -143% (active) |
| Cn1c(COc2ccc(Cl)cc2)nc2ccccc2c1=O | -91.8% (active) |
| N#CC(=C1CCCC1)c1nc(-c2ccc(Cl)cc2)cs1 | -189% (active) |

| SMILES | activity score |
| --- | --- |
| Cc1cccc(N=Nc2c(O)[nH]c3ccc(F)cc23)c1 | -147% (active) |
| O=C(c1ccc(Cl)cc1)N1N=C(c2ccccn2)CC1(O)C(F)(F)F (stereo not drawn) | 68.6% (inactive) |
| CNC(=O)/C(C#N)=C/c1c(F)cccc1Cl | -73.3% (active) |
| CN(C)S(=O)(=O)c1ccc2oc(SCC(=O)Nc3ccccc3F)nc2c1 | -147% (active) |
| Cc1c(C(=O)Nc2ccccn2)oc2ccc(Br)cc12 | -122% (active) |
| Cc1ccc(-c2noc(C3CCCN(C(=O)c4cccc(Cl)c4)C3)n2)o1 (stereo not drawn) | -109% (active) |
| Fc1ccccc1COc1cccc2cccnc12 | -134% (active) |
| COc1ccc(-c2csc(NC(=O)COC(=O)Cc3ccc(Cl)cc3Cl)n2)cc1 | -99.4% (active) |
| CSc1ccccc1NC(=O)c1ccc2c(c1)CCN2S(C)(=O)=O | -66.1% (active) |
| COc1ccc(C(=O)Nc2sc(C)c(C)c2CN2CCOCC2)cc1 | -83.7% (active) |
| CCOc1ccc(OCc2cccc(C(=O)N(CC)CC)c2)cc1 | 50.8% (inactive) |
| CCOc1cc(N2CCOCC2)c(OCC)cc1NC(=O)COc1cccc2cccnc12 | 88.8% (inactive) |
| Cc1nonc1NC(=O)CSc1nc2ccccc2cc1C#N | -91.1% (active) |
| CC(C)c1ccc(NC(=O)Cn2ncc3ccccc32)cc1 | -178% (active) |
| COc1cccc(OCc2cc(C(=O)N3CCN(C(=O)c4ccco4)CC3)no2)c1 | -121% (active) |
| O=C(c1cc(COc2c(F)cccc2F)on1)N1CCSCC1 | -165% (active) |
| CC(/C=N/NC(=O)c1cc(-c2ccc3ccccc3c2)n[nH]1)=C\c1ccco1 | -220% (active) |
| COc1ccc(CNc2ccc3c(c2)CCC3)cc1OC | -177% (active) |
| CCN1CCN(C(=O)CSc2ccc(C)cc2)CC1 | -69.7% (active) |
| COc1cccc(C(=O)Nc2ccc(N3CCN(C(=O)c4ccco4)CC3)cc2)c1 | -184% (active) |
| O=C(Nc1cccc(Cl)c1)Nc1ccccc1NS(=O)(=O)c1cccs1 | -81.4% (active) |
| COc1cc2ccccc2cc1C(=O)Nc1nc(C)c(C(C)=O)s1 | -106% (active) |

| SMILES | activity score |
| --- | --- |
| CC1CCC(NC(=O)CNC(=O)c2ccc3ccccc3c2)CC1 (stereo not drawn) | -74% (active) |
| COc1cccc(C(=O)Nc2ccc(N3CCCC3)cc2)c1 | -189% (active) |
| COc1ccc(-n2ncc3c(N4CCc5ccccc54)ncnc32)cc1 | -240% (active) |
| CC(C)C(=O)Nc1ccc2c(c1)oc1ccccc12 | -225% (active) |
| Cc1cc(NC(=O)c2ccc(F)cc2)ccc1NC(=O)c1ccco1 | -63.3% (active) |
| COc1ccc(-c2csc(-c3cccs3)n2)cc1OC | -154% (active) |
| OC(COc1ccc2ccccc2c1)CN1CCOCC1 (stereo not drawn) | -72.5% (active) |
| CC(C)n1cnc2c(Nc3cccc(Cl)c3)nc(N(CCO)CCCO)nc21 | 64.7% (inactive) |
| O=C(NCCC1=CCCCC1)c1ccc(Cl)c([N+](=O)[O-])c1 | -108% (active) |
| Cc1nonc1NC(=O)c1oc2ccccc2c1C | -127% (active) |
| C1=C(CCNc2ncnc3c2cnn3-c2ccccc2)CCCC1 | -141% (active) |
| O=C(Nc1ccc(C2CC2(Cl)Cl)cc1)c1cccc([N+](=O)[O-])c1 (stereo not drawn) | -92.3% (active) |
| NC(=O)CSc1nnc(NC(=O)c2ccc3ccccc3c2)s1 | -88.3% (active) |
| CC(=O)c1ccc(S(=O)(=O)N2CCN(C(=O)/C=C/c3ccc4ccccc4n3)CC2)cc1 | 62.4% (inactive) |
| O=C(NCCCn1ccnc1)c1cc(-c2ccccc2)on1 | -632% (active) |
| CC1C/C(=N/NC(=O)c2cccs2)CC(C)(C)C1 (stereo not drawn) | -101% (active) |
| COc1cc(OC)cc(-c2nc(=S)n3ccsc3n2)c1 | -77.6% (active) |
| CCOC(=O)c1cc2n(c1C)-c1ccccc1C2=O | -108% (active) |
| c1ccc2c(C[n+]3csc4ccccc43)cccc2c1 | -83.3% (active) |
| Cn1c(=NC(=O)c2cnccn2)sc2ccccc21 | -97.9% (active) |
| COc1ccc(OCc2cc(C(=O)N3CCCC3)no2)c2ccccc12 | -148% (active) |
| Oc1c(Cl)cc(Cl)c(Cl)c1Cc1c(O)c(Cl)cc(Cl)c1Cl | 77.3% (inactive) |

| SMILES | activity score |
| --- | --- |
| O=C(NCCc1ccccc1)Oc1ccc(Cl)cc1 | -107% (active) |
| O=C(Nc1ccon1)c1sc2ccccc2c1Cl | -179% (active) |
| CN(C)c1ccc(-c2nnc(-c3cccnc3)o2)cc1 | -195% (active) |
| CCOC(=O)c1cnc(Nc2nc3ccccc3o2)nc1CSC(=S)N1CCCCC1 | -133% (active) |
| Cc1ccc(OCC(=O)Nc2ccc(-c3nc4ncccc4o3)cc2)cc1 | -85.6% (active) |
| COC(=O)c1c(NC(=O)COc2ccc(Cl)cc2Cl)sc2c1CC(C)(C)NC2(C)C | 102% (inactive) |
| CCOC(=O)c1nc(-c2ccc3c(c2)OCO3)[nH]c1C | -109% (active) |
| O=c1c2ccccc2ncn1/N=C/c1ccccc1 | -192% (active) |
| CC(=O)c1cc(C#N)c(SCC(=O)C(C)(C)C)nc1C | -148% (active) |
| Cc1cc(C(=O)N/N=C/c2ccc(N3CCOCC3)cc2)c(C)o1 | -87.1% (active) |
| CN1C2CCC1/C(=C\c1ccccc1Cl)C(=O)/C2=C\c1ccccc1Cl | -89% (active) |
| COc1ccc(/C=N/OCc2ccccc2C#N)c(OC)c1 | -182% (active) |
| COc1ccc(NCCc2ccccn2)cc1 | -134% (active) |
| O=c1oc2cc(O)ccc2cc1-c1ccc(F)cc1 | -115% (active) |
| CCOc1ccc(/C(O)=C2\C(=O)C(=O)N(c3ccc(OC)cc3)C2c2ccccc2[N+](=O)[O-])cc1 (stereo not drawn) | -69.2% (active) |
| COC(=O)c1ccc2c(C(C)(C)O)c(C(C)(C)O)[nH]c2c1 | -87.7% (active) |
| Cc1ccc(NC(=O)Nc2cccnc2)cc1 | -97.5% (active) |
| CCCc1cc(=O)[nH]c(SCC(=O)c2c(N)n(CC(C)C)c(=O)n(C)c2=O)n1 | 88.3% (inactive) |
| O=C(NC1CCCCC1)c1ccc(-c2ccc(Cl)cc2)o1 | -150% (active) |
| CCCCNc1ccc(C(=O)Nc2cccc(C)n2)cc1[N+](=O)[O-] | -102% (active) |
